{"source": "PubChem BioAssay (NCATS)", "note": "Records with an inconclusive call do not appear. Entries that show only a call come without a potency. Calls of active or inactive are those of the source. Calls follow the shape of the dose curve; as a rule, active = well fitted curve in the direction sought with a large enough effect; inconclusive = small, poorly fitted or top-dose-only effect, or another doubt; inactive = no such curve, though single readings can be large; an effect the other way counts as inactive or inconclusive."}
{"target": "Arylsulfatase A (Homo sapiens) (UniProt P15289)", "sequence (P15289 whole entry, looked up)": "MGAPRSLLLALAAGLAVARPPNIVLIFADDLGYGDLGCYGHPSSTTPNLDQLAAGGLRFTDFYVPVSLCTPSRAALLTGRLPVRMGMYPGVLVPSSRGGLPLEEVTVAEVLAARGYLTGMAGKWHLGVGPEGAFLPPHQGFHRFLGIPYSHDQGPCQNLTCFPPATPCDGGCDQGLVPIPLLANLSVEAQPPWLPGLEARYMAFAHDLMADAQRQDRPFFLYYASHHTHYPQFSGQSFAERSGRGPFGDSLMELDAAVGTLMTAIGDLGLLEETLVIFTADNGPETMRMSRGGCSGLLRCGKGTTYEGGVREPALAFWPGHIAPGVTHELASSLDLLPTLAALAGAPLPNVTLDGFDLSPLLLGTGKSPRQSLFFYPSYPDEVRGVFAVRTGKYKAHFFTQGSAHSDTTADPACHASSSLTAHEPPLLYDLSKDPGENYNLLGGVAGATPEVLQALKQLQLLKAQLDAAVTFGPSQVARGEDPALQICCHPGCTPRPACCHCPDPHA", "assay": "qHTS screen for enhancers of Arylsulfatase A (ASA1): LOPAC Validation Assay (AID 720538); also: potency is read from the fitted curve at half-maximal effect", "settings": "ASA enzyme activity, LOPAC qHTS enhancer assay; series mostly up to 57.5 µM", "procedure,_shortened": "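First, ASA-I179S fibroblasts from an MLD patient adhered for 6 hrs. Next, compounds were added for 48h. Then pNCS substrate (0.5mM final) with lysis buffer reacted 14h at room temperature before NaOH stop and fluorescence measurement.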"}
{"smiles": "CC(C)(C)c1cc(/C=C(\\C#N)C(N)=S)cc(C(C)(C)C)c1O", "Potency": "inactive"}
{"smiles": "COc1cccc(OC)c1OCCNCC1CSc2ccccc2O1", "note": "(stereo unspecified)", "Potency": "1070 nM (active)"}
{"smiles": "CSC(N)=NCCC[C@H](N)C(=O)O", "Potency": "inactive"}
{"smiles": "CCOC(=O)C12CC1/C(=N/O)c1ccccc1O2", "note": "(stereo unspecified)", "Potency": "inactive"}
{"smiles": "Nc1nc2c(nc(Br)n2C2OC3COP(=O)(O)O[C@@H]3C2O)c(=O)[nH]1", "note": "(stereo partly specified)", "Potency": "inactive"}
{"smiles": "Oc1ccc(Cn2cc[nH]c2=S)cc1", "Potency": "inactive"}
{"smiles": "Cn1cc(C(=O)OCC2CCN(CCNS(C)(=O)=O)CC2)c2ccccc21", "Potency": "inactive"}
{"smiles": "Nc1ccc2c3c(cccc13)C(=O)NC2=O", "Potency": "4260 nM (active)"}
{"smiles": "NCCC1CCCC(CCN)N1", "note": "(stereo unspecified)", "Potency": "inactive"}
{"smiles": "CCCC(=O)NCCc1c2n(c3ccc(OC)cc13)CCCc1ccccc1-2", "Potency": "inactive"}
{"smiles": "CCCCCCCCCCC(C)(C)C(=O)Nc1c(OC)cc(OC)cc1OC", "Potency": "inactive"}
{"smiles": "N=S(=O)(O)Cc1noc2ccccc12", "Potency": "inactive"}
{"smiles": "O=C1Cc2c([nH]c3ccc(Br)cc23)-c2ccccc2N1", "Potency": "inactive"}
{"smiles": "CC1CCN=C(N)S1", "note": "(stereo unspecified)", "Potency": "inactive"}
{"smiles": "NC(C(=O)N[C@@H]1C(=O)N2C(C(=O)O)=C(Cl)CS[C@H]12)c1ccccc1", "note": "(stereo partly specified)", "Potency": "inactive"}
{"smiles": "OC[C@H]1O[C@H](n2cnc3c(N[C@H]4CCC[C@@H]4O)ncnc32)[C@H](O)[C@@H]1O", "Potency": "inactive"}
{"smiles": "OCC1NCC(O)C(O)C1O", "note": "(stereo unspecified)", "Potency": "inactive"}
{"smiles": "C[C@@H](NCCc1ccc(O)cc1)[C@@H](O)c1ccc(O)cc1", "Potency": "inactive"}
{"smiles": "CC[n+]1c(/C=C/C=C2/N(C)c3ccccc3C2(C)C)sc2ccccc21", "Potency": "inactive"}
{"smiles": "COC1(C2=NCCN2)COc2ccccc2O1", "note": "(stereo unspecified)", "Potency": "inactive"}
{"smiles": "N[C@@H](CS(=O)O)C(=O)O", "Potency": "inactive"}
{"smiles": "CC(N)(C(=O)O)c1ccc(C(=O)O)cc1", "note": "(stereo unspecified)", "Potency": "inactive"}
{"smiles": "O=C(O)c1ccccc1Nc1ccccc1", "Potency": "inactive"}
{"smiles": "N[C@H](C(=O)O)[C@H](O)C(=O)O", "Potency": "inactive"}
{"smiles": "c1ccc(CN2CCC3(CCCc4ccccc43)CC2)cc1", "Potency": "inactive"}
{"smiles": "NCCS(=O)O", "Potency": "inactive"}
{"smiles": "NC1(C(=O)O)CCc2cc(C(=O)O)ccc21", "note": "(stereo unspecified)", "Potency": "inactive"}
{"smiles": "CC(=O)NNC(=O)N1Cc2ccccc2Oc2ccc(Cl)cc21", "Potency": "inactive"}
{"smiles": "N#Cc1cc2nc(O)c(O)nc2cc1[N+](=O)[O-]", "Potency": "inactive"}
{"smiles": "CCC1(O)CC2CN(CCc3c([nH]c4ccccc34)[C@@](C(=O)OC)(c3cc4c(cc3OC)N(C)C3[C@]45CCN4CC=C[C@@](CC)([C@@H](OC(C)=O)[C@]3(O)C(=O)OC)[C@H]45)C2)C1", "note": "(stereo partly specified)", "Potency": "inactive"}
{"smiles": "CCCCCCC/C=C\\CCCCCCCCC(=O)O", "Potency": "inactive"}
{"smiles": "O=c1ccn([C@@H]2O[C@H](COP(=O)(O)OP(=O)(O)O)[C@@H](O)[C@H]2O)c(=O)[nH]1", "Potency": "inactive"}
{"smiles": "O=C(OCCN1CCOCC1)C1(c2ccccc2)CCCCC1", "Potency": "inactive"}
{"smiles": "COc1ccccc1N1CCN(CCN(C(=O)c2ccc(F)cc2)c2ccccn2)CC1", "Potency": "inactive"}
{"smiles": "CCN(CC)CCCCCCCCOC(=O)c1cc(OC)c(OC)c(OC)c1", "Potency": "inactive"}
{"smiles": "CCCOC(=O)c1c(-c2ccccc2)nc(CC)c(C(=O)SCC)c1CCC", "Potency": "inactive"}
{"smiles": "[N-]=[N+]=Nc1ccc(C(=O)CSC[C@H](NC(=O)CC[C@H](N)C(=O)O)C(=O)NCC(=O)O)cc1", "Potency": "inactive"}
{"smiles": "CN1CCN(c2nc3cc(C(F)(F)F)ccc3n3cccc23)CC1", "Potency": "inactive"}
{"test_system": "not listed separately", "assay": "qHTS for compounds that reverse cellular toxicity of Amyloid beta (A-beta) peptide in yeast: LOPAC Validation Assay (AID 720559)", "settings": "yeast expressing A-beta; series mostly up to 46.1 µM", "procedure,_shortened": "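Activity is expressed relative to DMSO and an equimolar ferric chloride/clioquinol mix. Compounds were pinned into medium with A-beta-expressing yeast, grown 48 hr at 30 C, then read by absorbance at 600 nm.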"}
{"smiles": "CC(C)(C)c1cc(/C=C(\\C#N)C(N)=S)cc(C(C)(C)C)c1O", "outcome": "inactive"}
{"smiles": "COc1cccc(OC)c1OCCNCC1CSc2ccccc2O1", "note": "(stereo unspecified)", "outcome": "inactive"}
{"smiles": "CSC(N)=NCCC[C@H](N)C(=O)O", "outcome": "inactive"}
{"smiles": "CCOC(=O)C12CC1/C(=N/O)c1ccccc1O2", "note": "(stereo unspecified)", "outcome": "inactive"}
{"smiles": "Nc1nc2c(nc(Br)n2C2OC3COP(=O)(O)O[C@@H]3C2O)c(=O)[nH]1", "note": "(stereo partly specified)", "outcome": "inactive"}
{"smiles": "Oc1ccc(Cn2cc[nH]c2=S)cc1", "outcome": "inactive"}
{"smiles": "Cn1cc(C(=O)OCC2CCN(CCNS(C)(=O)=O)CC2)c2ccccc21", "outcome": "inactive"}
{"smiles": "Nc1ccc2c3c(cccc13)C(=O)NC2=O", "outcome": "inactive"}
{"smiles": "NCCC1CCCC(CCN)N1", "note": "(stereo unspecified)", "outcome": "inactive"}
{"smiles": "CCCC(=O)NCCc1c2n(c3ccc(OC)cc13)CCCc1ccccc1-2", "outcome": "inactive"}
{"smiles": "CCCCCCCCCCC(C)(C)C(=O)Nc1c(OC)cc(OC)cc1OC", "outcome": "inactive"}
{"smiles": "N=S(=O)(O)Cc1noc2ccccc12", "outcome": "inactive"}
{"smiles": "O=C1Cc2c([nH]c3ccc(Br)cc23)-c2ccccc2N1", "outcome": "inactive"}
{"smiles": "CC1CCN=C(N)S1", "note": "(stereo unspecified)", "outcome": "inactive"}
{"smiles": "NC(C(=O)N[C@@H]1C(=O)N2C(C(=O)O)=C(Cl)CS[C@H]12)c1ccccc1", "note": "(stereo partly specified)", "outcome": "inactive"}
{"smiles": "OC[C@H]1O[C@H](n2cnc3c(N[C@H]4CCC[C@@H]4O)ncnc32)[C@H](O)[C@@H]1O", "outcome": "inactive"}
{"smiles": "OCC1NCC(O)C(O)C1O", "note": "(stereo unspecified)", "outcome": "inactive"}
{"smiles": "C[C@@H](NCCc1ccc(O)cc1)[C@@H](O)c1ccc(O)cc1", "outcome": "inactive"}
{"smiles": "CC[n+]1c(/C=C/C=C2/N(C)c3ccccc3C2(C)C)sc2ccccc21", "outcome": "inactive"}
{"smiles": "COC1(C2=NCCN2)COc2ccccc2O1", "note": "(stereo unspecified)", "outcome": "inactive"}
{"smiles": "N[C@@H](CS(=O)O)C(=O)O", "outcome": "inactive"}
{"smiles": "CC(N)(C(=O)O)c1ccc(C(=O)O)cc1", "note": "(stereo unspecified)", "outcome": "inactive"}
{"smiles": "O=C(O)c1ccccc1Nc1ccccc1", "outcome": "inactive"}
{"smiles": "N[C@H](C(=O)O)[C@H](O)C(=O)O", "outcome": "inactive"}
{"smiles": "c1ccc(CN2CCC3(CCCc4ccccc43)CC2)cc1", "outcome": "inactive"}
{"smiles": "NCCS(=O)O", "outcome": "inactive"}
{"smiles": "NC1(C(=O)O)CCc2cc(C(=O)O)ccc21", "note": "(stereo unspecified)", "outcome": "inactive"}
{"smiles": "CC(=O)NNC(=O)N1Cc2ccccc2Oc2ccc(Cl)cc21", "outcome": "inactive"}
{"smiles": "N#Cc1cc2nc(O)c(O)nc2cc1[N+](=O)[O-]", "outcome": "inactive"}
{"smiles": "CCC1(O)CC2CN(CCc3c([nH]c4ccccc34)[C@@](C(=O)OC)(c3cc4c(cc3OC)N(C)C3[C@]45CCN4CC=C[C@@](CC)([C@@H](OC(C)=O)[C@]3(O)C(=O)OC)[C@H]45)C2)C1", "note": "(stereo partly specified)", "outcome": "inactive"}
{"smiles": "CCCCCCC/C=C\\CCCCCCCCC(=O)O", "outcome": "inactive"}
{"smiles": "O=c1ccn([C@@H]2O[C@H](COP(=O)(O)OP(=O)(O)O)[C@@H](O)[C@H]2O)c(=O)[nH]1", "outcome": "inactive"}
{"smiles": "O=C(OCCN1CCOCC1)C1(c2ccccc2)CCCCC1", "outcome": "inactive"}
{"smiles": "COc1ccccc1N1CCN(CCN(C(=O)c2ccc(F)cc2)c2ccccn2)CC1", "outcome": "inactive"}
{"smiles": "CCN(CC)CCCCCCCCOC(=O)c1cc(OC)c(OC)c(OC)c1", "outcome": "inactive"}
{"smiles": "CCCOC(=O)c1c(-c2ccccc2)nc(CC)c(C(=O)SCC)c1CCC", "outcome": "inactive"}
{"smiles": "[N-]=[N+]=Nc1ccc(C(=O)CSC[C@H](NC(=O)CC[C@H](N)C(=O)O)C(=O)NCC(=O)O)cc1", "outcome": "inactive"}
{"smiles": "CN1CCN(c2nc3cc(C(F)(F)F)ccc3n3cccc23)CC1", "outcome": "inactive"}
